# Test results taken from PubChem BioAssay AID431 (Sanford-Burnham Center for Chemical Genomics, 2006).
# Hit rate of the full screen: of about 63,000 compounds, about 1,100 (1.7%) were called active. For the sample, actives were picked, then their nearest neighbours and some compounds at random. Potency and affinity values are given separately. Unmarked numbers belong to inactive results.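 How the source made its calls: active means compounds whose percent cytotoxicity in the single-dose primary screen, scaled between solvent and toxic-drug controls, exceeds 50; inactive means the rest.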
# Assay: viability loss of HPDE-C7K cells – cell-based, fluorescence, HTS, primary screen (AID 431);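 further: 0% = DMSO solvent wells and 100% = doxorubicin-treated wells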
# Details: HPDE-C7K KRASV12 cells, Alamar Blue viability, 48 h; at 10 µM; stronger effect = higher value
row,Structure (SMILES),cytotoxicity
1,COc1cc(C(=O)Oc2c(CN3CCOCC3)cc(Cl)c3cccnc23)cc(OC)c1OC,18.4%
2,Cc1nn(-c2cccc(C(F)(F)F)c2)c(Cl)c1/C=N/n1cnnc1,3.5%
3,COc1ccc2c(c1)c1ncnc(N3CCN(Cc4ccc5c(c4)OCO5)CC3)c1n2C,43.1%
4,COc1ccc(OC)c(NC(=O)CC(NCCC2=CCCCC2)C(=O)O)c1 (stereo not given),-16.9%
5,COc1ccc(C2CC(=O)c3c(C)nc(N4CCN(Cc5ccccc5)CC4)nc3C2)cc1OC (stereo not given),39.3%
6,Clc1ccc(-n2cnnn2)cc1,-0.1%
7,C=CCn1c(C)cc(C(=O)CSc2nnc(NCc3ccccc3)s2)c1C,64.7% (active)
8,CN(C)CCCN1c2ccccc2CCc2ccccc21,20.3%
9,O=C(OC(C(=O)NCC1CCCO1)c1ccccc1F)c1ccco1 (stereo not given),8.7%
10,COc1ccc2oc(-c3ccccc3)c(C(N)=O)c2c1,-8.2%
11,C=CS(=O)(=O)c1ccc(Oc2ccc(S(=O)(=O)C=C)cc2)cc1,94.8% (active)
12,Cc1ccc2c(COC(=O)c3cnc(C)cn3)cc(=O)oc2c1,4.8%
13,Cc1ccc(-c2nc(-c3ccccc3)no2)c(Cl)c1,-2.7%
14,COc1ccccc1NC(=O)Nc1c(C)n(C)n(-c2ccccc2)c1=O,-1.8%
15,CCCOCCOC(=O)c1[nH]c2c(c1C)C(=O)CC(c1cc(OC)ccc1OC)C2 (stereo not given),53.5% (active)
16,CC(Oc1ccccc1)C(=O)N1CCCc2ccccc21 (stereo not given),-9.7%
17,CCCCNC(=O)C1CCCN1C(=O)Nc1cccc(OC)c1 (stereo not given),-7.7%
18,COC(=O)C1=C(C)n2nnnc2NC1c1ccc(Cl)cc1 (stereo not given),69.3% (active)
19,Cc1occc1C(=O)Nc1cc(C(F)(F)F)ccc1Cl,-12.7%
20,COc1cccc(C2/C(=C(\O)c3ccc(OC)c(OC)c3)C(=O)C(=O)N2c2cc(C)on2)c1 (stereo not given),19.3%
21,O=S(=O)(NCc1ccccc1)c1cccc2nonc12,4.4%
22,O=C(NCc1ccccc1)N1CCC(c2nc3ccccc3[nH]2)CC1,-0.6%
23,COCCn1nnnc1CN1CCC(NC(=O)c2ccc(Br)cc2)CC1,-2.4%
24,Cc1ccc(-c2nnc3ccc(SCC(=O)N4CCCCC4)nn23)cc1,-7%
25,COC(=O)Cc1cc(=O)n(-c2nc3ccccc3[nH]2)[nH]1,4.2%

row,Structure (SMILES),cytotoxicity
1,CCOc1cc(C(=O)N2CCOCC2)ccc1OCc1ccccc1,-7.3%
2,CCc1nnc(NC(=O)OCc2ccccc2)s1,-11.2%
3,Cc1nn(-c2ccccc2)c(C)c1C(=O)OCC(=O)Nc1ccc2c(c1)OCO2,-6.3%
4,COc1ccc(-c2[nH]c(-c3cccc(OC)c3)nc2SCC(=O)NCc2ccco2)cc1,50.4% (active)
5,COc1cccc(NC(=O)CN2CCN(S(=O)(=O)c3ccc(C(C)C)cc3)CC2)c1,-4.2%
6,COc1ccc(C(=O)Nc2nnc(-c3ccccc3)o2)cc1OC,-0.9%
7,CC(=O)Nc1nc(C)c(Oc2ccccc2)c(=O)[nH]1,6.8%
8,COc1ccc(C2CC(=O)c3cnc(N4CCN(Cc5ccccc5)CC4)nc3C2)cc1 (stereo not given),4.1%
9,COc1ccc(-c2cc(=O)[nH]c(NCc3ccccc3)n2)cc1,7.1%
10,Cc1ccc(CNC(=O)c2cc3c(=O)n4ccccc4nc3n(Cc3ccco3)c2=N)cc1,98.3% (active)
11,CC(CC1C(C#N)=C(N)OC2=C1C(=O)CCC2)c1ccccc1 (stereo not given),-2.7%
12,CCOC(=O)c1ccc(NC(=O)CCc2nc(-c3cccc(C)c3)no2)cc1,1%
13,CCCc1c(C(=O)OCC)[nH]c2c1C(=O)CCC2,10%
14,Cc1ccc(C)c(OCC(=O)Nc2nonc2NC(=O)COc2cc(C)ccc2C)c1,74.3% (active)
15,Cc1ccc(C)c(NC(=O)c2nnn(Cc3ccccc3C)c2N)c1,-4.9%
16,Cc1ccc(CNC(=O)CCS(=O)(=O)c2cccc3nonc23)cc1,-9.3%
17,O=C(O)CCn1[nH]c(=O)ccc1=O,-18.2%
18,CCOC(=O)c1c(C)[nH]c(C(=O)CN2C(=O)NC(C)(c3ccc(C)cc3)C2=O)c1C (stereo not given),29.2%
19,CCOC(=O)N1CCC(NC(=O)c2cc(C(=O)Nc3cccc(OC)c3)ccc2CO)CC1,1.1%
20,COc1cccc(OC)c1-c1nn2c(-c3ccccc3Cl)nnc2s1,17.5%
21,C=Cn1ccnc1P(=S)(c1ccc2c(c1)c1ccccc1n2CC)c1nccn1C=C,63.9% (active)
22,CCOc1ccc(C(=O)NCc2cccnc2)cc1,0.5%
23,Cc1c(C(=O)NCc2ccoc2)oc2ccc3c(c12)C(=O)CC(C)(C)O3,36.4%
24,Cc1ccc2nc(N3CCN(C(=O)c4cccs4)CC3)c(C#N)cc2c1,2%
25,c1ccc(-c2oc3ncnc(NCCN4CCOCC4)c3c2-c2ccccc2)cc1,42%

row,Structure (SMILES),cytotoxicity
1,COc1ccc(S(=O)(=O)N2CCCCC2)cc1C(C)C,-10.6%
2,COc1cccc(-c2cc(C(=O)N3CCN(C(c4ccccc4)c4ccccc4)CC3)no2)c1,-8.3%
3,CCN1CCCC1CNCc1ccc(Cl)cc1Cl (stereo not given),12.8%
4,Cc1ccc(C2N(c3cccc(Cl)c3)C(=O)C3CCCN32)o1 (stereo not given),-0.1%
5,OC(COc1ccc(Cl)cc1)CN1C2=NCCCN2c2ccccc21 (stereo not given),6.4%
6,Cc1cccc(-n2c(C)nc3c(cnn3-c3ccc(F)cc3)c2=O)c1,-11.2%
7,COc1cc(Cl)c(S(=O)(=O)n2cnc(C)c2)cc1Cl,4.1%
8,Nc1nonc1C(=O)NCCN=Cc1cc(Cc2ccccc2)cc(Br)c1O,82.8% (active)
9,CCCCN(C)S(=O)(=O)c1ccc(C(=O)Nc2nnc(-c3cccs3)o2)cc1,32.1%
10,Cc1ccc(C)n1-c1ncn[nH]1,1.3%
11,O=S(=O)(c1cccc2cccnc12)n1cnc2ccccc21,6.3%
12,CCOc1ccc(NC(=O)Cn2nnc(-c3ccccc3NC(=O)CC)n2)cc1,5.1%
13,COc1ccc(S(=O)(=O)N(C)CC(=O)Nc2cccc(C(C)=O)c2)cc1,-14.2%
14,CCc1nc(C)ccc1OCC(=O)O,-10.4%
15,O=S(=O)(Nc1ccc2c(c1)OCCO2)c1cccc2cccnc12,4.7%
16,COc1ccccc1NC(=O)N(Cc1ccco1)Cc1cc2cccc(C)c2[nH]c1=O,-5%
17,CN(C)c1nc(N)nc(CSc2nnnn2C)n1,8.9%
18,O=C(Cc1cccs1)Nc1nc(-c2ccccc2)cs1,-14.2%
19,COc1ccc(-c2noc(COc3ccc4ccccc4c3Br)n2)cc1OC,58% (active)
20,CCCCC(=O)c1c(O)c2ccccc2oc1=O,17.2%
21,CCOc1ccc(N2CC(C(=O)Nc3ccc(F)cc3F)CC2=O)cc1 (stereo not given),-19.6%
22,COc1ccc(-c2noc(CCC(N)=O)n2)cc1OC,7.2%
23,O=C(c1cccs1)N1CCOCC1,-26.6%
24,CC(C)Cn1c(N)c(C(=O)NCC2CCCO2)c2nc3ccccc3nc21 (stereo not given),22.7%
25,CCOC(=O)c1ccccc1NC(=O)c1cccs1,-12.9%

row,Structure (SMILES),cytotoxicity
1,COC(=O)C(NC(C)=O)(Nc1ccc(Br)cc1)C(=O)OC,53.3% (active)
2,CCOC(=O)c1ccccc1NC(=O)CN1CCC(n2nnc3cc(F)ccc32)CC1,15.3%
3,Cc1ccc(C(=O)Nc2ncc(Cc3ccccc3)s2)o1,51.3% (active)
4,O=C1CC(c2ccco2)CC(O)=C1C=NCCN1CCNCC1 (stereo not given),-12.7%
5,Brc1ccc(C2=Nn3c(nnc3-c3n[nH]c4c3CCC4)SC2)cc1,53.5% (active)
6,OC(Cn1cncn1)c1ccc(Cl)cc1Cl (stereo not given),1.1%
7,CCOC(=O)CSC1=C(C#N)C(c2ccc(C)s2)CC(=O)N1 (stereo not given),49.2%
8,COC(=O)c1sc(NC(=O)C2CCCO2)c(C(=O)OC)c1C (stereo not given),19.4%
9,Cc1[nH]n2c(=O)cc(C(C)C)nc2c1-c1ccccc1,28.7%
10,Cc1cc(C)cc(NS(=O)(=O)c2ccc3[nH]cc(C(=O)NCc4ccco4)c(=O)c3c2)c1,42.5%
11,CN1CCCC(OC(=O)c2cc(Cl)ccc2Cl)C1 (stereo not given),-23.9%
12,Cc1cc(N2CCN(C(=O)c3ccco3)CC2)n2nc(C)c(-c3ccc(Cl)cc3)c2n1,12.8%
13,COc1ccc2c(c1)sc1nc(-c3ccccc3)cn12,53.3% (active)
14,CC(C)Cn1c(CN2CCN(c3ccccc3F)CC2)nc2c1c(=O)[nH]c(=O)n2C,-9.3%
15,CN1/C(=C\P(=O)(N(C)C)N(C)C)C(C)(C)c2ccccc21,-1.6%
16,COc1ccc(C(=O)N2CCN(c3cccc(Cl)c3)CC2)c(OC)c1,50.5% (active)
17,CCN(CC)c1ccc(NC(=O)c2ccco2)c(C)c1,10.7%
18,CC(=O)NC(CC(C)C)C(=O)NC(=O)NCc1ccccc1 (stereo not given),15.8%
19,COc1ccc(OC)c(NC(=O)c2cnc3ccccn3c2=O)c1,12.6%
20,COc1ccc(O)c(-c2[nH]ncc2C(=O)c2ccccc2C)c1,2.7%
21,CCOc1cc(C)c(Cl)cc1S(=O)(=O)n1nnc2ccccc21,52.2% (active)
22,O=C(Nc1ccccc1C(=O)NCc1ccco1)c1ccco1,7.2%
23,COc1ccc(S(=O)(=O)N(C)CC(=O)NC2CCCC2)cc1Cl,-18%
24,CCOC(=O)c1ccc(NC(=O)NC(C)C2CCCO2)cc1 (stereo not given),-0.2%
25,CCC(C)N(C(=O)COC(=O)Cc1n[nH]c(=O)c2ccccc12)C1CCS(=O)(=O)C1 (stereo not given),-29.5%
